Sampled rows, rich in hits. Any-hit rate of the full collection: about 28%.
CYP2C9 activ: human CYP2C9 activators, primary screen, biochemical, luminescence. recombinant CYP2C9, luciferin-H conversion; active compounds read high; factor 1 = untreated enzyme, 0 = blocked. Cytochrome P450 2C9 (Homo sapiens), P11712. activation factor at 5 µM. AID 1024, 2008. hit rate 1.4% among 96,000;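 active = activation factor of 2 or more for CYP2C9 at a 5 µM dose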;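 also: 0 = sulfaphenazole-blocked wells and 1 = vehicle-only wells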
CYP2C19 inh: blockers of cytochrome P450 2C19 activity – biochemical, luminescence, ADME assay, primary screen | P33261 | CYP2C19 Supersomes, luciferin-H EGE luminescence, 30 min | inhibition, % at 5 µM | hit rate 21% among 96,000 | AID 778, 2007;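 active = CYP2C19 inhibition above a set limit at 5 µM in the primary screen, cut at about 50% in these data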;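 also: plate controls were negative control wells for no effect and 2.5 mM tranylcypromine positive control for full effect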
CYP2C9 inh: blockers of cytochrome P450 2C9 activity – biochemical, luminescence, ADME assay, primary screen; P11712; CYP2C9 Supersomes, luciferin-H conversion; inhibition, % at 5 µM; hit rate 20% among 96,000;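 active = blocking of liver enzyme CYP2C9 beyond about 50% at 5 µM, limit read from the data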
Mac1 fbg enh: enhancers of CD11b/CD18 adhesion to fibrinogen, primary screen, K562 cells, luminescence; hit rate 0.07% among 93,000; Integrin beta-2 (Homo sapiens) + Integrin alpha-M (Homo sapiens), P05107+P11215; activation, % at 10 µM; ATPlite luminescence;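 active = 10 µM primary screen giving 50% or more activity, confirmed by 40% or more on retest at that dose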
Target sequence (P05107 whole entry, looked up, other chains not shown): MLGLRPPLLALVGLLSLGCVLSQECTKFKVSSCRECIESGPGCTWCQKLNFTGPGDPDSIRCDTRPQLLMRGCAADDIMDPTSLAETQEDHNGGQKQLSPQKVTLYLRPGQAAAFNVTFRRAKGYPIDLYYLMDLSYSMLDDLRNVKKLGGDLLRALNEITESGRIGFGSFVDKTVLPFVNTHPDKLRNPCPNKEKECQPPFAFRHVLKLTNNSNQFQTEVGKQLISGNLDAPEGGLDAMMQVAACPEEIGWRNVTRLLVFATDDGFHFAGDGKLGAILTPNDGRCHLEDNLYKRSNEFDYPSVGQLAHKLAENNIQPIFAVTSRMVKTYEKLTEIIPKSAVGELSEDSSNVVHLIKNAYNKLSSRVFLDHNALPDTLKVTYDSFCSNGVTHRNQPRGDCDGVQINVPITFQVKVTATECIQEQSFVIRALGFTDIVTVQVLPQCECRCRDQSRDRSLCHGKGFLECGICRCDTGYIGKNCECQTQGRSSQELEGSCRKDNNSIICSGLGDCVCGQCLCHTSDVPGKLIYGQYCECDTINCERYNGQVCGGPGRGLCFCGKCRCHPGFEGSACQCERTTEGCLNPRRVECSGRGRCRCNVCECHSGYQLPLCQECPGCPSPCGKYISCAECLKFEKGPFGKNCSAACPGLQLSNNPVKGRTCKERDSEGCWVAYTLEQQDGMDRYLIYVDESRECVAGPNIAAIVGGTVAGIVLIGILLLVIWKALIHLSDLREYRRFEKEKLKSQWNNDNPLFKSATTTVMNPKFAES
CD11b adhes inh: inhibitors of CD11b/CD18 adhesion to fibrinogen, primary screen, K562 cells, luminescence | hit rate 0.54% among 93,000 | Integrin beta-2 (Homo sapiens) + Integrin alpha-M (Homo sapiens), P05107+P11215 | AID 1497, 2009 | ATPlite luminescence; Mn2+ added to activate the integrin | inhibition, % at 10 µM;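 active = primary inhibition of 50% or more at 10 µM, then 40% or more on retest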
CYP2C19 activ: human CYP2C19 activators, primary screen, biochemical, luminescence; AID 1025, 2008; recombinant CYP2C19, luciferin-H EGE luminescence; active compounds read high; 0 = fully inhibited enzyme, 1 = untreated enzyme; activation factor at 5 µM; 96,000 tested, under 10 active;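 active = activation factor of at least 2 at 5 µM in the primary screen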;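 also: 0 = wells with 2.5 mM tranylcypromine and 1 = vehicle-only wells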
* hit, by the source's call; nt = not tested or not shown.

SMILES	CYP2C9 activ	CYP2C19 inh	CYP2C9 inh	Mac1 fbg enh	CD11b adhes inh	CYP2C19 activ
O=C(c1cc2ccccc2o1)N1CCN(c2ccccc2Cl)CC1	0.6	44	44	0	-18	0.6
CCn1cc(C(=O)N2CCCc3ccccc32)c2cc(OC)c(OC)cc2c1=O	0.8	56*	21	-5	12	0.4
O=C(CSc1ncnc2c1oc1ccccc12)NCc1ccc(F)cc1	0.3	65*	72*	2	14	0.3
CN1CCCN(C(=O)Cc2c(Cl)cccc2Cl)c2nc3ccccc3nc21	0.8	18	17	2	33	0.8
CC(NC(=O)c1cc2ccccc2o1)c1cccs1 (stereo not given)	0.3	82*	69*	-2	4	0.2
O=S(=O)(Cc1ccccc1)c1cnc2ccccc2n1	2.5*	89*	-149	-9	-19	0.1
Cc1cc2cc(CN(CC3CCCO3)C(=O)c3cnccn3)c(=O)[nH]c2cc1C (stereo not given)	0.8	11	18	0	6	0.9
O=C(CSc1ncnc2c1oc1ccccc12)NC1CCCCC1	0.3	72*	72*	7	-6	0.3
CC1(C)CC(=O)C2=C(C1)N(Cc1ccco1)C(=O)C2(NC(=O)C1CCCCC1)C(F)(F)F (stereo not given)	0.5	38	51*	3	-24	0.6
CCC(CC)C(=O)NCCc1cc2ccc(OC)cc2[nH]c1=O	0.9	2	9	nt	nt	1
O=C(Cc1ccc(-n2cnnn2)cc1)NC12CC3CC(CC(C3)C1)C2	0.8	5	25	0	-3	0.9
O=C(O)c1ccc(CN2CCCCC2)o1	1.1	-6	-6	-4	-9	1.1
COc1ccc(C(=O)NCC2OCCc3ccccc32)c(O)c1 (stereo not given)	0.5	90*	51*	-1	-31	0.1
COC(=O)c1ccc(C)c(NC(=O)c2c(-c3ccccc3)noc2C)c1	0.6	69*	39	-3	-9	0.3
COc1cccc(C2=Nn3c(nnc3-c3ccccc3O)SC2)c1	0.3	43	69*	35	-16	0.6
CC(C(=O)Nc1ccc2c(c1)OCCO2)N1CCN(C(=O)c2ccco2)CC1 (stereo not given)	0.9	-8	10	-2	7	1.1
OCCN(CC(O)COc1ccccc1)CC(O)Cn1ccc2ccccc21 (stereo not given)	nt	nt	nt	4	-8	nt
CN(C)c1ccc(CNCCC2(O)CCOC(C)(C)C2)cc1 (stereo not given)	1	53*	4	-4	-16	0.5
CCN1CCN(CC(=O)Nc2ccc(Cl)c(Cl)c2)C(=O)C1=O	0.9	-7	11	0	3	1.1
COc1ccc2c(c1)C1NC(=S)NC(C)(O2)C1C(=O)Nc1ccccc1C (stereo not given)	1	4	1	-4	26	1
Cn1c(=O)c2c(nc(NCc3ccccc3)n2CCCc2ccccc2)n(C)c1=O	0.6	26	41	1	-6	0.7
O=C(COc1ccc2ccccc2c1Br)NNC(=O)Nc1ccccc1	1.4	28	-45	11	3	0.7
Cc1cc(C)c2c(N)c(C(=O)N3CCCCCC3)sc2n1	1.5	51*	-45	-1	-3	0.5
Cc1nc2ccccc2c2c1C(=O)N(Cc1cccnc1)C2=O	0.5	97*	46	-6	3	0
C=CCn1c(N)c(C(=O)NCc2ccco2)sc1=S	0.4	60*	64*	5	2	0.4
SMILES	CYP2C9 activ	CYP2C19 inh	CYP2C9 inh	Mac1 fbg enh	CD11b adhes inh	CYP2C19 activ
Cc1csc(NC(=O)C2CCCN(S(=O)(=O)c3ccc(Br)s3)C2)n1 (stereo not given)	0.1	92*	94*	-1	7	0.1
Cc1ccc(N(c2ncnc(N)c2[N+](=O)[O-])C2CCCCC2)cc1	0.6	7	43	nt	nt	0.9
Cc1cccc2nc(CSc3nnc4ccccn34)cn12	1.1	13	-10	6	-20	0.9
COc1ccc(OC)c(-c2cc(C(=O)NCCN3CCOCC3)no2)c1	1.9	-10	-88	2	-9	1.1
CCCc1n[nH]c2c1C(=O)C(C(=O)OC)C(C)(C)C2 (stereo not given)	0.8	86*	17	-2	-4	0.1
CN(Cc1ccccc1)C(=O)CC(c1ccccc1)c1cc(Cl)ccc1O (stereo not given)	0.2	32	76*	nt	nt	0.7
COc1ccc(/C=C2\CCc3ccccc3C2=O)cc1Cn1cccn1	0.5	78*	49	-1	9	0.2
O=C(CN1CCOCC1)Nc1ncc(Cc2cccc3ccccc23)s1	1.1	27	-5	-1	-31	0.7
CC(C)CCN1CN(S(=O)(=O)c2cccs2)c2nc3ccccc3nc21	0.9	12	14	-1	-13	0.9
COc1ccc(C2SCC(=O)N2c2c(C)n(C)n(-c3ccccc3)c2=O)cc1OC (stereo not given)	0.9	10	12	1	-8	0.9
Cc1ccc(NC(=O)CCc2ccc(S(=O)(=O)N3CCOCC3)cc2)c(C)c1	0.3	51*	65*	2	-48	0.5
Cc1cc(C(F)(F)F)nc(SCC(=O)Nc2ccccc2)n1	1.1	91*	-14	-3	5	0.1
Oc1ccc(CNCC2COc3ccccc3O2)cc1 (stereo not given)	1	56*	1	-4	13	0.4
CC(=O)c1nn(-c2cccc(Cl)c2)cc1C(=O)c1ccco1	1.2	6	-21	nt	nt	0.9
Cc1ccc(-c2nnc(-n3nc(C)cc3C)c3ccccc23)cc1	nt	nt	nt	-1	12	nt
COc1ccc(CCNC(=O)C2CCCN(S(=O)(=O)c3cccc4nonc34)C2)cc1OC (stereo not given)	1	27	-2	4	0	0.7
COc1ccc(S(=O)(=O)n2nc(C)cc2C)c(C)c1C	2.4*	31	-142	0	2	0.7
COc1cc(NC(=O)CSCC(=O)Nc2cccc(C(F)(F)F)c2)c(Cl)cc1Cl	0.5	31	50*	-3	35	0.7
O=C(COc1ccccc1)NCCc1cn2ccsc2n1	0.6	84*	44	1	-7	0.2
